# Screening results: PubChem BioAssay, National Center for Advancing Translational Sciences (NCATS)
# The full list was thinned out, with hits kept by preference.
# APEX1 inh = APE1 (human) endonuclease inhibition | Potency, µM (top dose mostly 65.8 µM), for the others: at the top dose activity change, negative = inhibition, hits mostly inhibitors | 0.35% of 350,000 active | P27695 | recombinant APE1, TAMRA/BHQ-2 abasic DNA cleavage fluorescence;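 note: plate controls were vehicle for no effect and reference inhibitor for full effect; nearly all actives have a fitted effect of over 55% in size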
#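 Readout is kinetic fluorescence (ex 525, em 598 nm) from cleavage of 50 nM TAMRA/BHQ-2 THF abasic duplex by 0.75 nM APE1, compound added 15 min beforehand at RT.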
# L3MBTL1 block = inhibitors of human L3MBTL1. Q9Y468. AlphaScreen L3MBTL1–H3K9me1 peptide binding. Potency, µM (top dose mostly 57.1 µM), for inactives: top-dose activity, negative = inhibition, usual class: inhibitors. 0.66% of 230,000 active. AID 485360; note: nearly all actives have a fitted effect of over 60% in size
# Target sequence (Q9Y468 whole entry, looked up): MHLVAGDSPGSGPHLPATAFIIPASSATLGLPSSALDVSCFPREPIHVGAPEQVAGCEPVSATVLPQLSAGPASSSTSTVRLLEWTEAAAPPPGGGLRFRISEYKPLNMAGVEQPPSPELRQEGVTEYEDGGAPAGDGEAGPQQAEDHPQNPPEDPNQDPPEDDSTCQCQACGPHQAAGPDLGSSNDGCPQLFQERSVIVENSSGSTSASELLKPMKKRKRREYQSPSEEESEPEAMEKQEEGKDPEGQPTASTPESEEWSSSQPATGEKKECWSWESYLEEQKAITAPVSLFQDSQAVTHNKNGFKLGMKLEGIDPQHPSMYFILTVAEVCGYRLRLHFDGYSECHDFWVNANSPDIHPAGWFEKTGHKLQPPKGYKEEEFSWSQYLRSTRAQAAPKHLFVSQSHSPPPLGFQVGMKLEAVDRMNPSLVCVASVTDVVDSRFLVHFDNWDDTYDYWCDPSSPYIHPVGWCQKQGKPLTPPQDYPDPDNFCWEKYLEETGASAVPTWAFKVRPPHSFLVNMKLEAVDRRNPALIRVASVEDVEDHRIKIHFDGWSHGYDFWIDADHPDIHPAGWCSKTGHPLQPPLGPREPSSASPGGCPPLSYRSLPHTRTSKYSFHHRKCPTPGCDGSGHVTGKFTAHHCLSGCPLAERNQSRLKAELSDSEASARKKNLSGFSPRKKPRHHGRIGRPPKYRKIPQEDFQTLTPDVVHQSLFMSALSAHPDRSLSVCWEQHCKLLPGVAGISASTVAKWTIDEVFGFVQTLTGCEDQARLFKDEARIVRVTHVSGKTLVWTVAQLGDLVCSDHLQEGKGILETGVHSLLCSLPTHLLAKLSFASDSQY
#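 Displacement of a biotinylated histone H3(1-15) peptide monomethylated at Lys9 (75 nM) from L3MBTL1 (50 nM) was measured by AlphaScreen after a 30 min room-temperature compound incubation; cefsulodin titration served as intraplate control.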
# RECQ1 inh = inhibitors of human RECQ1 DNA helicase | P46063 | RECQ1 DNA unwinding, red fluorescence kinetic read | Potency, µM (titrated, usually from 57.3 µM), for the others: at the highest dose activity, negative = inhibition, hits mostly inhibitors | 0.54% of 240,000 active | AID 2549;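 note: plate controls were vehicle for no effect and no enzyme for full effect; nearly all actives have a fitted effect of over 30% in size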
#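 50 nM RECQ1T1 preincubated 15 min with compound in Tris pH 8.0 buffer with MgCl2, DTT, Tween-20 and 2.5 ug/ml poly(dI-dC); started with 200 nM TAMRA/BHQ-2 forked duplex and 2 mM ATP. Unwinding read as fluorescence (525/598 nm), two reads 2 h apart.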
# KDM4E inh = inhibitors of human JMJD2E histone demethylase; B2RXH2; JMJD2E catalytic domain, FDH-coupled NADH fluorescence (FDH is formaldehyde dehydrogenase); Potency, µM (titrated, usually from 57.1 µM), without a hit: at the highest dose activity change, negative = inhibition, hits mostly inhibitors; 1.6% of 230,000 active; AID 2147; active = well fitted inhibition curve with a large enough effect, not every such curve was filed as active; inconclusive = small, poorly fitted or top-dose-only effect, or another doubt; inactive = no such curve, though single readings can be large or run the other way;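 note: 0% = wells with enzyme and -100% = buffer wells without enzyme; nearly all actives have a fitted effect of over 50% in size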
# GoLoco inh red = blocks human Gai1 binding to RGS12 GoLoco peptide, red readout; P63096; Gai1:RGS12 GoLoco peptide FP, rhodamine, 10 min; Potency, µM (titrated, usually from 61.6 µM), for the others: at the top dose activity, negative = inhibition, usual class: inhibitors; 0.44% of 230,000 active; active = well fitted inhibition curve with a large enough effect, not every such curve was filed as active; inactive = no such curve, though single readings can be large or run the other way; note: nearly all actives have a fitted effect of over 30% in size
# BLM helicase inh = Bloom syndrome helicase (human) inhibition; P54132; recombinant BLM DNA unwinding, fluorescence dequenching; Potency, µM (doses to about 56.1 µM), inactives show top-dose activity change, negative = inhibition, actives largely listed as inhibitors; 0.2% of 350,000 active;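 note: plate controls were vehicle for no effect and no enzyme for full effect; nearly all actives have a fitted effect of over 35% in size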
# The depositor's hits bear a star; i = inactive; ? = inconclusive; nt = no result given; ! = repeats disagree; [ ] = remark or other dose. Unless noted, calls come from the whole dose curve; as a rule, active = well fitted curve in the direction sought with a large enough effect; inconclusive = small, poorly fitted or top-dose-only effect, or another doubt; inactive = no such curve, though single readings can be large; an effect the other way counts as inactive or inconclusive. Unless noted, % is set by controls: 0 for no effect and ±100 for the full control effect; potency is the fitted concentration of half-maximal effect.
SMILES,APEX1 inh,L3MBTL1 block,RECQ1 inh,KDM4E inh,GoLoco inh red,BLM helicase inh
CCC(=O)N1CCc2cc(Br)cc(S(=O)(=O)N3CCCC(C(=O)NCc4ccc(C)cc4)C3)c21 (stereo not drawn),nt,nt,nt,nt,nt,-5%
Cc1ccc(C2C(C#N)=C(N)Oc3n[nH]c(-c4cccs4)c32)cc1 (stereo not drawn),-1%,-2%,-5%,7.1µM*,0%,-4%
CC(=O)NC(c1cc(Cl)c2ccccc2c1O)C1CC1 (stereo not drawn),41%,nt,nt,nt,nt,nt
CCOC(=O)[C@H](CCc1ccccc1)N[C@@H](C)C(=O)N1Cc2ccccc2C[C@H]1C(=O)O,0%,nt,nt,nt,nt,nt
O=C1C2C3C=CC(C3=C(c3ccccc3)c3ccccc3)C2C(=O)N1Cc1ccccc1 (stereo not drawn),4%,nt,1%,3%,14µM*,0%
CCN(CC)S(=O)(=O)c1cccc(C(=O)N/N=C(\C)c2ccc(O)cc2O)c1,-6%,14µM*,i,25µM*,6%,-3%
Nc1ccccc1SSc1ccccc1N,37%,nt,-1%,3%,-22%,0%
CN(C)c1ccccc1CN1CCCN(Cc2ccccc2N(C)C)C1c1ccncc1,nt,nt,nt,nt,5%[14.2 µM],nt
Cc1ccccc1NC(=O)CSc1ccsc1[N+](=O)[O-],?,25µM*,?,-2%,6%,-25%
c1coc(CNc2nc(-c3cccs3)cs2)c1,9%,28µM*,-12%,-27%,36%,4%
O=C(O)c1ccccc1Cl,4%,nt,-5%,nt,12%,nt
S=C(NCCN1CCOCC1)N/N=C/c1ccccc1,2%,nt,i,2%,-4%,1%
CCc1c(C)nc2nncn2c1Nc1ccc(C(C)C)cc1,nt,nt,nt,nt,nt,1%
O=C(O)CNc1ccc(C(=O)O)cc1,nt,nt,nt,nt,2%[14.2 µM],nt
CC(=O)Nc1ccc(CN2CCc3c([nH]c4ccccc34)C2c2ccccn2)cc1 (stereo not drawn),-10%,-27%,32%,25µM*,-23%,-6%
N#Cc1c(NC(=O)/C=C/c2ccco2)sc2c1CCCC2,?,-19%,-19%,?,64%,-7%
Cc1cc(-c2csc(NC(=O)c3ccc(S(=O)(=O)N(C)C)cc3)n2)c(C)n1-c1ccccc1,-6%,4%,-11%,28µM*,26%,1%
O=C(CSc1ccccn1)N/N=C/c1cc([N+](=O)[O-])ccc1O,4%,nt,i,13µM*,-1%,-1%
Cc1ccc2c(c1)C(c1ccccc1)N(C(=O)c1ccc(S(=O)(=O)N3CCCC3)cc1)CC(=O)N2 (stereo not drawn),nt,nt,nt,nt,nt,-4%
Cc1cc(C)n(CC(=O)N/N=C/c2cccc([N+](=O)[O-])c2)n1,7%,0%,i,-5%,2%,-4%
Cc1ccc(N2C(=O)c3ccccc3C2C(=O)c2cc(C)ccc2O)cc1 (stereo not drawn),7%,-11%,-15%,?,-19%,-10%
CCCCn1c(SCC(=O)NCc2ccco2)nc2c(sc3ccccc32)c1=O,-6%,nt,0%,7.1µM*,3%,6%
COc1cccc(-c2cc(=O)c3cc(NC(=O)c4cccnc4)ccc3[nH]2)c1,13%,nt,-1%[81.1 µM],nt,-10%[88.7 µM],-7%[75.6 µM]
COC1=CC(=O)C(O)=C/C1=C\C=C\c1ccccc1,-1%,nt,i,13µM*,-8%,-7%
CC(C)(C)OC(=O)C[C@H]1C/C=C\C[C@H](CC(=O)N[C@@H](CO)Cc2ccccc2)C(=O)N[C@H](C(C)(C)C)COC1=O,13µM*,2%,nt,nt,nt,nt
SMILES,APEX1 inh,L3MBTL1 block,RECQ1 inh,KDM4E inh,GoLoco inh red,BLM helicase inh
CC1(C)CC(N2CCCCC2)=CC(=[N+]2CCCCC2)C1,-7%,nt,1%,-21%,2.5µM*,2%
CN1CCc2c(cc(O)c(O)c2Cl)C(c2cccc(Cl)c2)C1 (stereo not drawn),-7%,nt,-2%,14µM*,1%,nt
CC(C)(C)OC(=O)C[C@@H]1C/C=C\C[C@H](CC(=O)NCCO)C(=O)N2CCC[C@H]2COC1=O,6.7µM*,-4%,nt,nt,nt,nt
O=C1/C(=C\c2ccco2)CCC/C1=C\c1ccco1,?,3.5µM*,-6%,-6%,33%,?
CCOC(=O)Cn1c2[n+](c3ccccc31)CC(O)CS2 (stereo not drawn),-4%,nt,i,-5%,16µM*,2%
Cc1cc(N/N=C/c2ccc(O)cc2)nc(NS(=O)(=O)c2ccccc2)n1,10µM*,32µM*,-1%,?,1%,2%
COC(=O)N1C(C)=Cc2ccccc2C1C/C(C)=C/C(C)=O (stereo not drawn),21%,nt,-7%,-5%,-4%,3%
Cn1c2cc(B(O)O)sc2c2cnn(Cc3c(F)cccc3F)c(=O)c21,21µM*,-6%,nt,nt,nt,nt
O=C(O)C1OC(Oc2c(-c3ccc(O)c(O)c3)oc3cc(O)cc(O)c3c2=O)C(O)C(O)C1O (stereo not drawn),7.1µM*,?,-21%,4.5µM*,-6%,1%
C=C1CCN(C(Cc2ccccc2)C(=O)Nc2ccc(OC)cc2)S(=O)(=O)c2ccccc21 (stereo not drawn),-4%,nt,i,nt,nt,-10%
Cc1ccc2[nH]cc(C(c3ccccc3)c3ccc(C)s3)c2c1 (stereo not drawn),nt,nt,nt,nt,nt,-13%
Cc1cc(C)c(O)c(N)c1,8%,-17%,-7%,16µM*,-1%,-11%
CS(=O)(=O)N1CCC2(CC1)CN(Cc1ccc(C#N)cc1)C2,20%,nt,-7%,nt,4%,4%
COc1ccc(-c2cc3nc(C)c(CCC(=O)N4CCN(c5ccccn5)CC4)c(C)n3n2)c(OC)c1,1%,nt,-2%,13µM*,-2%,-3%
CCCc1cc(=O)oc2cc(OCC(=O)Nc3cc(C)on3)ccc12,19%,3%,i,?,-11%,-2%
Cc1ccc(NC(=O)CCCc2nnc3n(C)c(=O)c4sccc4n23)cc1C,nt,nt,nt,nt,nt,3%
CN1/C(=C\C=[N+](C)c2ccccc2)C(C)(C)c2ccccc21,2%,-7%,-15%,-6%,4µM*,2%
Cc1onc(-c2ccccc2)c1C(=O)NC(=S)NNC(=O)c1ccc(O)cc1,5%,34%,-14%,2%,1%,-3%
